These results are taken from ChEMBL document CHEMBL4888484, “Replenishing the malaria drug discovery pipeline: Screening and hit evaluation of the MMV Hit Generation Library 1 (HGL1) against asexual blood stage Plasmodium falciparum ,using a nano luciferase reporter read-out” (2022).

About 540 (0.36%) of roughly 150,000 compounds showed an effect of 50% or more. The sample holds strong results, similar compounds and a random draw of the others, so the mix is not that of the screen.

This assay deals with Plasmodium falciparum. In words: Primary screen in NF54 nanoGlo assay, in single point, at 2uM, 72h; a lower Z score goes with more inhibition. Type of assay: functional, Erythrocyte. The note with it: timepoint 72 hour.
Turning to `N#Cc1cccc(-c2ccnc(N[C@H]3CO[C@H]4[C@@H]3OC[C@@H]4NC(=O)c3ccc(C(F)(F)F)cc3)n2)c1`, the “% Inhibition” value is listed as -7% and the Z score is reported as 1.07.
The corresponding values for `Cc1ccc(C(=O)N2CCC[C@H](CCC(=O)N3CCN(c4ccccn4)CC3)C2)s1` are -8% and 1.24.
The corresponding values for `COc1cc(C)c2[nH]c3c(c(=O)c2c1)CN(CC(=O)Nc1ccc2c(c1)OCO2)CC3` are 44% and -0.61.
`CN1CCC(NCC[C@@H](Cc2ccccc2Cl)c2ccc(Cl)cc2)CC1`: the “% Inhibition” value is 72% and the Z score was -14.93.
Turning to `Cc1ccc2c(C3=CCN(C(=O)c4cnc5[nH]c(=O)[nH]c(=O)c5c4)CC3)c[nH]c2c1`, the “% Inhibition” value is listed as 6% and the Z score is listed as -1.15.
In the case of `CC(C)CCn1nnnc1[C@]1(N(C)C)CCCN(C(=O)CN2CCOCC2)C1`, the “% Inhibition” value is 2% and the Z score worked out at -0.27.
Take `COCC1(CNC(=O)CNC(C)=O)CCCC1`: the “% Inhibition” value came out at -5% and the Z score is recorded as 0.85.
For the molecule `CCOc1ccc(S(=O)(=O)N[C@H]2CC[C@@H](CC(=O)O)C2)c(C)c1`, the “% Inhibition” value is recorded as -1% and the Z score is 0.16.
Consider `CN(Cc1ccc2cc(O)ccc2c1)C[C@H]1CCCCO1`, for which the “% Inhibition” value is recorded as 8% and the Z score amounted to -0.87.
Turning to `Cc1cccc(NC(=O)c2c[nH]c3nc(C)ccc3c2=O)c1`, the “% Inhibition” value is on record as 4% and the Z score was -0.5.
In the case of `CC(NC(=O)N(C)CC1CCCO1)c1ccc(N2CCOCC2)cc1` (centres undefined), the “% Inhibition” value was -3% and the Z score came to 0.42.
For `Cn1c(-c2ccc(Br)cc2)c[n+](CC(=O)c2ccc(Br)cc2)c1N`, the “% Inhibition” value was 41% and the Z score came out at 0.35.
On to `CC[C@@]1(C)CCCN(C(=O)Cc2c(C)noc2Cl)C1`, for which the “% Inhibition” value is on record as 85% and the Z score was -13.67.
As to `COc1ccccc1Cn1cnc2c1c(=O)n(C1CCCCC1)c(=O)n2-c1ccccc1Cl`, the “% Inhibition” value amounted to 69% and the Z score is reported as -6.45.
The corresponding values for `COCC(=O)N[C@H]1CO[C@H]2[C@@H]1OC[C@@H]2Nc1nccc(-c2ccc(OC)cc2)n1` are -5% and 0.87.
Consider `CC(C)c1nccn1CCC(=O)N1CC[C@H](N)C1`, for which the “% Inhibition” value is 6% and the Z score is listed as -0.94.
For the molecule `CC1(C)NC(=O)N(CC(=O)N2CCC[C@H]2c2ccc3c(c2)OCCCO3)C1=O`, the “% Inhibition” value is listed as -13% and the Z score came to 1.7.
Consider `C[C@@H](CO)N(C)S(=O)(=O)[C@H]1C[C@@H]1c1ccc(Br)cc1`, for which the “% Inhibition” value is 1% and the Z score is reported as -0.19.
With `Cc1nc(CNc2ccc(S(=O)(=O)CCO)cc2)cs1`, the “% Inhibition” value stood at -22% and the Z score is listed as 4.06.
Take `CC(C)[C@H](NC(=O)Nc1cc(Cl)ccc1Cl)c1ncc[nH]1`: the “% Inhibition” value is recorded as -5% and the Z score is given as 0.62.
For `c1ccc(CN2CC[C@H](N3CCOCC3)C2)cc1`, in that order: 3% and -0.34.
`CC(=O)N1CCN(C(=O)NCc2cc(F)ccc2C)C[C@@H](O)C1`: the “% Inhibition” value is reported as -9% and the Z score was 0.8.
The corresponding values for `Cc1ccc(S(=O)(=O)Nc2c(S(=O)(=O)c3ccc(C)cc3)c3nc4ccccc4nc3n2C[C@H]2CCCO2)cc1` are 48% and -4.28.
For `COC1CCCCC1NC(=O)Nc1cccc(-c2ncc(C)o2)c1` (centres undefined), the “% Inhibition” value is on record as -3% and the Z score was determined as 0.66.
In the case of `CCOc1cc2c(cc1CN1CCN(C)[C@]3(CCC(=O)N(C)CC3)C1)CCC2`, the “% Inhibition” value came to -10% and the Z score was 1.92.
As for `CC(=O)c1ccc(NC(=O)c2cc3n(n2)CCCO3)cc1`, the “% Inhibition” value is on record as -7% and the Z score is given as 1.13.
With `Cn1c(N)c(S(=O)(=O)N2CCN(c3ccccc3Cl)CC2)c(=O)n(C)c1=O`, the “% Inhibition” value amounted to 59% and the Z score is given as -11.06.
The corresponding values for `COc1ccc(S(=O)(=O)c2c(N)n(Cc3ccc(C)cc3)c3nc4ccccc4nc23)cc1` are -6% and 0.56.
Consider `CC1=C(C(=O)Nc2ccccc2)[C@H](c2ccc(Cl)cc2)c2c(n(C)c(=O)n(C)c2=O)N1`, for which the “% Inhibition” value is given as -3% and the Z score came out at 0.36.
Regarding `CCCN1CCn2nc(-c3nc4cc(OC)ccc4[nH]3)cc2C1`, the “% Inhibition” value is -3% and the Z score turned out to be 0.27.
For `CC(=O)c1cccc(-c2ccc3c(cnn3CC(=O)Nc3ccnn3C)c2)c1`, the “% Inhibition” value was -12% and the Z score was 1.94.
Take `COc1cc2ncc3c(-c4ccc(C)c(C)c4)n[nH]c3c2cc1OC`: the “% Inhibition” value is on record as 51% and the Z score is given as -4.04.
As for `O=C(Cn1nnc2ccccc21)N(Cc1cccnc1)C1(C(=O)Nc2ccc(N3CCOCC3)cc2)CCCCC1`, the “% Inhibition” value was determined as 2% and the Z score is recorded as -0.25.
On to `CC(c1ccccc1)N1C(=O)c2ccccc2C1c1c[nH]c2ccccc12` (centres undefined), for which the “% Inhibition” value is recorded as 43% and the Z score turned out to be -5.38.
For the molecule `Cc1cc(-c2ccccc2)[n+]2ccccc2n1`, the “% Inhibition” value is on record as -15% and the Z score is 2.36.
As to `O=C(c1ccc2c(c1)OCO2)N1CCn2c1nc1ccccc12`, the “% Inhibition” value is 72% and the Z score is on record as -0.31.
Turning to `Cc1ccc(Nc2nc(N)nc(Cn3cnc(C)c3C)n2)cc1`, the “% Inhibition” value is recorded as -3% and the Z score was 0.51.
Regarding `COc1ccc(-c2nc(C)c(C(=O)Nc3n[nH]c(CC(C)C)n3)s2)cc1OC`, the “% Inhibition” value is 15% and the Z score worked out at -2.32.
As to `CCc1ccc(-c2cc3n(n2)C[C@@](C)(C(=O)NC2CCCCC2)N(c2cc(C)cc(C)c2)C3=O)cc1`, the “% Inhibition” value amounted to 71% and the Z score is reported as -11.34.
With `O=C(NCCCOCC(F)(F)F)NC1CCCC2OCCC12` (centres undefined), the “% Inhibition” value was -14% and the Z score was determined as 1.44.
As for `CNC(=O)[C@@H]1C[C@H](NCc2cc(OC)c(OC)c(OC)c2)CN1CC(c1ccccc1)c1ccccc1`, the “% Inhibition” value was 54% and the Z score is listed as -11.4.
For `CC[C@@](C)(CNC(=O)COCc1cccc(OC)c1)N1CCOCC1`, the “% Inhibition” value was found to be -4% and the Z score is 0.5.
The corresponding values for `CCn1nc(-n2cnnc2)c(NS(=O)(=O)c2ccc(C)cc2)c1C` are -9% and 1.53.
As to `C[C@@H](C(=O)Nc1nnc[nH]1)c1ccc2c(c1)[nH]c1ccc(Cl)cc12`, the “% Inhibition” value is reported as -7% and the Z score is 0.71.
Turning to `Cc1ccc(C(=O)Nc2ccc(N3CCCN(C(=O)C4CCCC4)CC3)c(C(=O)N3CCCCC3)c2)cc1`, the “% Inhibition” value is recorded as -4% and the Z score was determined as 0.58.
As for `CCc1nc2cc(N3CCC(C(=O)NCc4cc(F)cc(F)c4)CC3)cnc2nc1CC`, the “% Inhibition” value is recorded as -5% and the Z score was determined as 0.82.
In the case of `FC(F)(F)c1ccnc(Nc2ccc3c(c2)OCO3)n1`, the “% Inhibition” value is -4% and the Z score was determined as 0.56.
In the case of `Cn1c(C(=O)Nc2cc(F)ccc2NC(=O)c2ccccn2)cc(Cl)c1Cl`, the “% Inhibition” value is on record as -27% and the Z score is on record as 2.71.
As for `Cc1[nH]c2ncnc(NC(=O)c3cccc(-n4ccnn4)c3)c2c1C`, the “% Inhibition” value amounted to 65% and the Z score is recorded as -1.3.
Consider `COc1ccc(-c2nc3ccc(Cc4ccc5nc(-c6ccc(OC)cc6)c(-c6ccc(OC)cc6)nc5c4)cc3nc2-c2ccc(OC)cc2)cc1`, for which the “% Inhibition” value turned out to be 11% and the Z score is -2.21.
For `CN1C(=O)c2ccccc2O[C@H]2CN(Cc3ccccc3)C[C@H]21`, in that order: -9% and 1.36.
For `CNc1nc(Nc2ccc3c(c2)OCCO3)nc2ccccc12`, in that order: 89% and -16.08.
Turning to `O=C(Nc1ccc(Cc2ccc(NC(=O)c3ccc(Br)cc3)c(O)c2)cc1O)c1ccc(Br)cc1`, the “% Inhibition” value is on record as 60% and the Z score was -1.
For `O=S(=O)(CCC1Cc2ccccc2C1)N1CCC[C@@](O)(C(F)(F)F)CC1`, the “% Inhibition” value worked out at 34% and the Z score is recorded as -3.86.
`CCOc1cc(CNc2ccc3c(c2)OCO3)ccc1OC`: the “% Inhibition” value worked out at -1% and the Z score is on record as 0.26.
For `C[C@@H](C(=O)Nc1ncc[nH]1)c1ccc2c(c1)[nH]c1ccc(Cl)cc12`, the “% Inhibition” value is recorded as 69% and the Z score is reported as -1.75.
On to `CC1CC(NCCc2cc(F)cc3c2OCOC3)CN1C1CC1` (centres undefined), for which the “% Inhibition” value is -5% and the Z score is on record as 0.45.
For `Nc1ccc(F)cc1NC(=O)c1coc(-c2ccccc2)n1`, the “% Inhibition” value is reported as -10% and the Z score came out at 1.7.
`Cc1cccc(N2CCN(C(=O)c3cn4c(n3)COCC4)CC2)c1C`: the “% Inhibition” value is given as -8% and the Z score was 1.36.
In the case of `CCCNS(=O)(=O)c1ccc(C(=O)N2C[C@H]3CC[C@@H](C2)N(C)C3)cc1`, the “% Inhibition” value turned out to be -7% and the Z score is 1.2.
For `CCCN1C(=O)c2ccccc2N2C(=O)CC[C@@]12C(=O)Nc1nc(C)cs1`, in that order: 2% and -0.31.
Turning to `COc1cc(-c2ccc(C(=O)N3CCC[C@H](O)C3)cc2)nc(OC)n1`, the “% Inhibition” value is on record as 2% and the Z score was determined as -0.43.
On to `Clc1ccccc1OCCn1nc(C2CC2)nc1C1CC1`, for which the “% Inhibition” value is listed as 2% and the Z score is reported as -0.37.
As to `CCc1ocnc1C(=O)NC1CCCCCC1C(=O)OC` (centres undefined), the “% Inhibition” value is listed as -7% and the Z score is listed as 0.61.
With `Cc1cc([C@@H]2CCCCN2CCn2cc(Cl)cn2)no1`, the “% Inhibition” value is -11% and the Z score was determined as 1.54.
Turning to `CC1(C)CC(C)(C)c2ccccc2CN1`, the “% Inhibition” value was found to be 3% and the Z score is reported as -0.41.
The corresponding values for `COc1ccc(CN2CC[C@@H]3C(=O)NCCCCCCN(Cc4ccncc4)[C@@H]3C2)cc1Cn1ccnc1` are 59% and -7.78.
Consider `O=C1NC(c2ccc(NC(=O)c3cccc4ccccc34)cc2)(c2ccc(NC(=O)c3cccc4ccccc34)cc2)c2ccccc21`, for which the “% Inhibition” value amounted to 23% and the Z score is given as -3.32.
As to `Cc1cc2c(NC(=O)N(Cc3ccsc3)CC(C)C)cccc2nn1`, the “% Inhibition” value was -6% and the Z score is 1.12.
In the case of `Cc1ccc(S(=O)(=O)N(CC(=O)N[C@@H](C)c2ccccc2)c2cccc(Br)c2)cc1`, the “% Inhibition” value is on record as 50% and the Z score is -1.08.
Take `Cc1ccc(NC(=O)N2CC[C@H](N3CCN(C)CC3)[C@H](CCC(=O)O)C2)c(C)c1`: the “% Inhibition” value is 16% and the Z score was -2.12.
Consider `CCCCNC(=O)c1ccc(CN2C(=O)CCn3nccc32)cc1`, for which the “% Inhibition” value is on record as 18% and the Z score is listed as -2.08.
The corresponding values for `COC(=O)Nc1nc(-c2ccccc2)c(-c2nccc(OCC(F)(F)F)c2C)s1` are 30% and -3.82.
As to `COc1ccccc1-c1cc2nc(C)cc(N3CCN(CCO)CC3)n2n1`, the “% Inhibition” value turned out to be -14% and the Z score is 1.98.
For `O=C(c1ccc(O)cc1)N1CCN(Cc2ccccn2)[C@@H]2CS(=O)(=O)C[C@@H]21`, in that order: 3% and -0.42.
Turning to `Nc1c(S(=O)(=O)c2ccc(Cl)cc2)c2nc3ccccc3nc2n1Cc1ccc(F)cc1`, the “% Inhibition” value was -2% and the Z score is 0.21.
As to `CC(C)(Oc1ccc(Cl)cc1)C(=O)Nc1c2c(nn1C(C)(C)C)CS(=O)(=O)C2`, the “% Inhibition” value stood at -14% and the Z score is recorded as 2.68.
